Screening data as filed in PubChem.
Sampled rows, rich in hits. Any-hit rate of the full collection: about 20%.
HCMV antiviral = inhibitors of human cytomegalovirus; activity change, negative = inhibition, % at 57.5 µM; 410,000 tested, 4.5% active; AID 1259415; HFF cells, HCMV-luciferase reporter, 72 h; stronger effect = lower value; in the data active = activity change below about -60%; inconclusive = no clear call, values can overlap the other calls; inactive = above about -39%
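HFF cells seeded 16 h at 37C, treated with compounds, infected with luciferase-reporter HCMV at MOI 1 PFU/cell; luciferase read at 72 h post infection, normalized to buffer-only and Salinomycin controls.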
Pf growth 96h = inhibits malaria parasite growth, 96 h. Potency, µM (highest dose often 28.7 µM), most hits filed as inhibitors. P. falciparum luciferase reporter growth, 96 h. 320,000 tested, 6.9% active. AID 504834
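Luminescence readout: decreased luciferase signal marks inhibited growth of reporter-expressing P. falciparum in infected red cells (2% hematocrit, 0.05% parasitemia final), exposed to compound two generations (96 h, 37 C, 5% CO2).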
Shiga toxin inh = Shiga toxin inhibition; Vero cells, Shiga toxin protein synthesis inhibition reporter; inhibition, % at 38.7 µM; 290,000 tested, 9.2% active; AID 2315; in the data active = inhibition mostly above about 28%, no sharp cut-off; inactive = mostly below about 43%
Pf growth 48h = P. falciparum growth inhibition at 48 hours (one generation); P. falciparum luciferase growth in erythrocytes, 48 h; Potency, µM (titrated, usually from 28.7 µM), actives largely listed as inhibitors; 310,000 tested, 5.9% active; AID 504832
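Erythrocytes infected with P. falciparum carrying an integrated firefly luciferase reporter (2% hematocrit, 0.1% parasitemia final) were exposed to compounds in RPMI 1640 with 0.5% Albumax at 37 C, 5% CO2. Growth inhibition was scored as reduced luminescence.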
Cycloheximide cs = counter-screen for Shiga toxin inhibitors: cycloheximide protein synthesis inhibition | 300,000 tested, 12% active | max response, % | cell reporter, cycloheximide protein synthesis inhibition counterscreen; in the data active = max response mostly above about 13%, no sharp cut-off; inactive = mostly below about 14%; note: read at 38.3 µM for the half of the compounds with a filed dose
Each line names hits and unclear results; the compound was inactive in the other large screens. Unless noted, calls come from the whole dose curve; as a rule, active = well fitted inhibition curve with a large enough effect; inconclusive = small, poorly fitted or top-dose-only effect, or another doubt; inactive = no such curve, though single readings can be large or run the other way.

O=C(CCCn1c(=S)[nH]c2cc3c(cc2c1=O)OCO3)N1CCN(c2ccccc2)CC1	Pf growth 96h 13µM
CSc1cc(-c2ccccc2)n(Cc2c(Cl)cccc2Cl)c(=O)c1C#N	none (no result: Pf growth 48h)
Cc1nn(CC(=O)NCCCN2CC(C)CC(C)C2)c(=O)c2cccn12 (centres undefined)	Pf growth 96h 10µM
Cn1c(=O)c2c(nc(CN3CCc4ccccc4C3)n2Cc2ccccc2)n(C)c1=O	Pf growth 96h 12µM, Pf growth 48h 13µM
CN1C(=O)N(C)C(NC(=O)Nc2ccccc2)C1NC(=O)Nc1ccccc1 (centres undefined)	Pf growth 96h 2.3µM
COc1ccc(C(=O)Nc2ccccc2N2CCCCC2)cc1[N+](=O)[O-]	HCMV antiviral -63, Pf growth 96h 12µM, Pf growth 48h inconclusive
CS(=O)(=O)Nc1ccc(C(=O)NCc2ccc3c(c2)OCO3)cc1	none (no result: Pf growth 96h)
CCn1c(CCc2ccccc2)n[nH]c1=S	Pf growth 96h 10.4µM
CCc1ccc2oc(-c3cc(NC(=O)c4cccnc4)cc(C)c3O)nc2c1	none (no result: Pf growth 96h, Shiga toxin inh, Pf growth 48h, Cycloheximide cs)
Cc1ccc(OCC(=O)N/N=C\c2ccc(C)o2)c([N+](=O)[O-])c1	Pf growth 96h 5.86µM
CC(C)(C)c1ccc(-n2ncc3c2CCCC3NC(=O)C2(C(N)=O)CC2)cc1 (centres undefined)	HCMV antiviral -96, Pf growth 96h 13µM
O=C1NCCC/C1=N\Nc1ccc(Br)cc1	Cycloheximide cs 8.2
CN1C(=O)/C(=C\c2ccc(N(C)C)cc2)OC1=S	Cycloheximide cs 12
Cc1cc(S(N)(=O)=O)ccc1N=Cc1c(O)n(-c2ccccc2)c(=O)[nH]c1=O	none
O=C(/C=C/[C@H]1O[C@@H](n2cnc3c(NC(=O)c4ccccc4)ncnc32)[C@H](O)[C@@H]1O)NCCCc1ccccc1	none (no result: Pf growth 96h, Shiga toxin inh, Pf growth 48h, Cycloheximide cs)
NNC(=O)COc1cccc2cccnc12	none
Cc1cccc(CNCCc2c[nH]c3ccccc23)c1	HCMV antiviral -99, Pf growth 96h inconclusive, Pf growth 48h inconclusive
COc1ccc(-n2nc(C(=O)NCC(=O)Nc3cc(OC)c(OC)c(OC)c3)c3ccccc3c2=O)cc1Cl	Pf growth 48h inconclusive
O=C1C(=O)c2ccccc2C([O-])=C1[n+]1ccccc1	Pf growth 96h 7.4µM, Pf growth 48h 3.7µM
COc1cccc(CN2CCCCC2c2cccnc2)c1 (centres undefined)	Pf growth 48h inconclusive
Cc1oc(-c2ccccc2Cl)nc1CN1CCCC1c1ccc(F)cc1 (centres undefined)	Pf growth 96h 6.6µM, Pf growth 48h inconclusive
Cc1ccc(-n2c(O)c(C=Nc3ccccc3N)c(=O)[nH]c2=O)cc1C	Shiga toxin inh 67, Cycloheximide cs 46
COc1ccc(C2c3ccc4ccccc4c3Oc3ncn(CCN(C)C)c(=N)c32)cc1 (centres undefined)	HCMV antiviral -99, Pf growth 96h inconclusive, Pf growth 48h 2.3µM
CCOC(=O)Cn1c(=NC(=O)c2ccc([N+](=O)[O-])s2)sc2ccccc21	Pf growth 96h 3.7µM, Pf growth 48h 9.3µM
CC1CCCC(C)N1/N=C/c1cccc(Br)c1 (centres undefined)	none
CN(C(=O)Cn1cnc([N+](=O)[O-])n1)C1CCCCC1	Pf growth 96h inconclusive
CC1CCCC(NC(=O)COC(=O)c2ccc3c(c2)OCCO3)C1C (centres undefined)	none (no result: Pf growth 96h, Shiga toxin inh, Pf growth 48h, Cycloheximide cs)
COC(=O)[C@H]1C[C@@H]1[C@H](NP(=O)(c1ccccc1)c1ccccc1)c1ccccc1	Pf growth 96h inconclusive
COc1cccc(NC(=O)Nc2cc(C(=O)O)ccc2N2CC3CC(C2)c2cccc(=O)n2C3)c1 (centres undefined)	Pf growth 96h 1.47µM
COc1ccc(-c2nc3sc(CCNC(=O)C(=O)Nc4cc(F)ccc4F)c(C)n3n2)cc1	none (no result: Pf growth 96h, Shiga toxin inh, Pf growth 48h, Cycloheximide cs)
Clc1ccc2[nH]c3c(NCC4CCCO4)ncnc3c2c1 (centres undefined)	HCMV antiviral -65, Pf growth 48h inconclusive, Cycloheximide cs 23
O=C(COc1cccc2cccnc12)Nc1nccs1	Shiga toxin inh 53, Cycloheximide cs 33
Cc1nc(CCl)cc(=O)[nH]1	HCMV antiviral inconclusive, Pf growth 96h inconclusive, Pf growth 48h 5.2µM
CCCC(=O)NCc1nc2ccccc2n1C	none
Clc1ccc(-c2noc(CN3CCN(c4ccccc4)CC3)n2)cc1	none
N=c1oc2c3c4c(cc2cc1C(=O)Nc1ccccc1)CCCN4CCC3	Pf growth 96h 13.1µM, Cycloheximide cs 22.5 (no result: HCMV antiviral, Pf growth 48h)
NC(COCc1ccccc1)c1csc(NC(=O)Nc2cccc(C(F)(F)F)c2)n1 (centres undefined)	HCMV antiviral -100 (no result: Pf growth 96h, Shiga toxin inh, Pf growth 48h, Cycloheximide cs)
O=C(Nc1cccnc1)c1ccc(-c2cc(Cl)ccc2Cl)o1	Pf growth 48h inconclusive, Cycloheximide cs 22
CNc1ccc(/C=C/C(=O)c2ccc(C)cc2)cc1[N+](=O)[O-]	Pf growth 96h 12µM
CN(C(=O)Nc1ccc(Cl)c(Cl)c1)c1ccccc1C(=O)O	HCMV antiviral inconclusive
NC(Cc1ccc(F)cc1)c1csc(NC(=O)NC(c2ccccc2)c2ccccc2)n1 (centres undefined)	HCMV antiviral -103 (no result: Pf growth 96h, Shiga toxin inh, Pf growth 48h, Cycloheximide cs)
CCN(CC)c1ccc(/C=N/NC(=O)c2ccc3c(c2)OCCO3)cc1	Shiga toxin inh 115, Pf growth 48h inconclusive, Cycloheximide cs 58
Cc1nc(SCC(N)=O)[nH]c(=O)c1Cc1ccc(OC(C)C)cc1	Pf growth 96h 1.7µM, Pf growth 48h inconclusive
CC(C)(C)/C(O)=C/c1nc2ccccc2oc1=O	HCMV antiviral inconclusive
CC(C)(C)OC(=O)N/N=C\C=C\c1ccc2c(c1)OCO2	Pf growth 96h 3.7µM, Shiga toxin inh 34, Cycloheximide cs 29
Cc1cccc(OCc2nc(CC(=O)Nc3ccc(C)cc3C)cs2)c1	none (no result: Pf growth 96h, Shiga toxin inh, Pf growth 48h, Cycloheximide cs)
CC(=O)OCC(=O)[C@@]1(OC(C)=O)[C@@H](C)C[C@H]2[C@@H]3C[C@H](F)C4=CC(=O)C=C[C@]4(C)[C@@]3(F)[C@@H](O)C[C@@]21C	Pf growth 96h inconclusive, Pf growth 48h inconclusive
CCCCNS(=O)(=O)c1cccc(NC(=O)[C@H]2C[C@H](O)[C@@H](CO)O2)c1	none (no result: Pf growth 96h, Shiga toxin inh, Pf growth 48h, Cycloheximide cs)
CCn1c(CN2CCOCC2)nnc1SCC(=O)Nc1ccccc1Cl	none
Cc1ccc(C)c(OCc2nnc(NC(=O)c3ccco3)s2)c1	Pf growth 96h 10µM
CCOC(=O)CC(NC(=O)c1cccs1)c1ccc(OCC)cc1 (centres undefined)	Pf growth 96h 10µM
CCC(C)Sc1nnc(NC(=O)c2ccco2)s1 (centres undefined)	none (no result: Pf growth 96h, Shiga toxin inh, Pf growth 48h, Cycloheximide cs)
Cc1ccc(-n2cc(CN3CCC(CO)(Cc4cccc(C(F)(F)F)c4)CC3)cn2)cc1	HCMV antiviral -99, Pf growth 96h inconclusive, Pf growth 48h inconclusive
